HT1080NT lethal: qHTS for induction of synthetic lethality in tumor cells producing 2HG: qHTS for the HT-1080-NT fibrosarcoma cell line; 360,000 compounds, 1.6% hits; AID 686970, 2013; Potency, µM (highest dose often 46.1 µM), inactives show at the highest dose activity, negative = less viability, most hits filed as cytotoxic; HT-1080-NT fibrosarcoma viability, CellTiter-Glo ATP luminescence, 48 h;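 also: NT is the 2HG producing partner of a matched IDH1 knockdown line; 0% = DMSO-treated cells and -100% = media-only wells without cells; nearly all actives have a fitted effect of over 55% in size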
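Viability by CellTiter-Glo luminescence after 48 h compound exposure at 37C of HT-1080-NT cells (750/well, RPMI, 5% FBS). % activity scaled between DMSO wells and medium-only wells, then curve-fitted and categorized by curve class.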
KB-V1 MDR tox: qHTS assay for MDR1-selective chemotherapeutics: Primary screen using the drug-selected MDR subline cells KB-V1. KB-V1 MDR cells viability, CellTiter-Glo, 72 h. AID 1347076, 2019. 400,000 compounds, 3.4% hits. Potency, µM (top dose mostly 46.1 µM), most hits filed as cytotoxic; also: nearly all actives have a fitted effect of over 60% in size
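qHTS viability screen in drug-selected KB-V1 MDR cells: 72 h compound treatment at 37 degrees C, ATP luminescence end point.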
DT40 TDP1 CPT: qHTS for Inhibitors of human tyrosyl-DNA phosphodiesterase 1 (TDP1): qHTS in cells in presence of CPT; chicken DT40 Tdp1-/-;hTDP1 cells + 20 nM CPT, ATP luminescence, 48 h; Potency, µM (titrated, usually from 46.2 µM), without a hit: at the top dose activity change, negative = growth inhibition, actives largely listed as inhibitors; 420,000 compounds, 12% hits; AID 686979, 2013; also: nearly all actives have a fitted effect of over 55% in size
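Cell growth measured by CellTiter-Glo luminescence after a minimum 48 h, 37 C compound exposure with 20 nM CPT in Tdp1-knockout DT40 cells stably expressing hTDP1, seeded 400/well; qHTS titration format.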
DT40 TDP1 no CPT: qHTS for Inhibitors of human tyrosyl-DNA phosphodiesterase 1 (TDP1): qHTS in cells in absence of CPT | DT40 Tdp1-/- hTDP1 cells, no CPT, ATP luminescence, 48 h | 420,000 compounds, 15% hits | Potency, µM (top dose mostly 46.2 µM), for the others: at the top dose activity change, negative = growth inhibition, most hits filed as inhibitors; also: nearly all actives have a fitted effect of over 55% in size
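DT40 Tdp1-/-;hTDP1 cells, no CPT (DMSO vehicle only), 400 cells/well; compounds pin-transferred; ≥48 hr, 37 °C; CellTiter-Glo 30 min RT dark, luminescence read.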
HT1080 IDH1KD tx: qHTS for induction of synthetic lethality in tumor cells producing 2HG: qHTS for the HT-1080-IDH1KD cell line; HT-1080 IDH1 knockdown viability, ATP luminescence, 48 h; Potency, µM (top dose mostly 46.1 µM), inactives show at the top dose activity, negative = toxicity, most hits filed as cytotoxic; 360,000 compounds, 2% hits;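 also: 0% = DMSO wells and -100% = cell-free medium wells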
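Using the IDH1-knockdown HT-1080 line run in the same batch and compound series as the NT line, viability after 48 h at 37 °C was determined by CellTiter-Glo luminescence and expressed as % activity.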
KB-3-1 tox: qHTS assay for MDR1-selective chemotherapeutics: Primary screen using the parental adenocarcinoma cell KB-3-1; KB-3-1 viability, CellTiter-Glo ATP luminescence, 72 h; Potency, µM (top dose mostly 46.1 µM), actives largely listed as cytotoxic; 400,000 compounds, 1.4% hits; AID 1347075, 2019; also: nearly all actives have a fitted effect of over 60% in size
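Here the drug-naive KB-3-1 line serves as comparator for MDR sub-line selectivity; cells received compound titrations, 72 h at 37 °C, then CellTiter-Glo readout.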
* hit, by the source's call; i = inactive; ? = inconclusive; · = no result given; ! = a repeat was not active; [ ] = remark or other dose. A selection: hits, their analogues and other compounds. The true share with any hit is near 19%. Calls follow the shape of the dose curve; as a rule, active = well fitted curve in the direction sought with a large enough effect; inconclusive = small, poorly fitted or top-dose-only effect, or another doubt; inactive = no such curve, though single readings can be large; an effect the other way counts as inactive or inconclusive. Unless noted, % is scaled to controls: 0 for no effect and ±100 for the full control effect; potency is read from the fitted curve at half-maximal effect.

SMILES	HT1080NT lethal	KB-V1 MDR tox	DT40 TDP1 CPT	DT40 TDP1 no CPT	HT1080 IDH1KD tx	KB-3-1 tox
CCCc1n(CC(O)COCC2CC=CCC2)c2ccccc2[n+]1C (stereo not drawn)	-5%	i	8.2µM*	10µM*	-9%	i
CCOc1ccccc1-n1c(SCC(=O)NC(C)(C)C)nnc1-c1ccoc1C	15%	i	-15%	-10%	13%	i
CC1Oc2ccccc2C=C1/C=N/NC(=O)c1ccccc1 (stereo not drawn)	-22%	i	9.2µM*	26µM*	-2%	i
O=C(c1cc2ccccc2o1)N1CCCCCC1	0%	i	-18%	-17%	1%	i
CCOc1ccc2c(c1)-c1c(ssc1=S)C(C)(C)N2	?	?	?	18µM*	?	i
Cc1ccc2c(c1)N(S(=O)(=O)c1ccc(CN3C(=O)c4cccnc4C3=O)cc1)CCO2	7%	i	-4%	30%	14%	?
COc1cc(O)c(C(CCN2CCOCC2)c2ccc3c(c2)OCO3)c(OC)c1 (stereo not drawn)	1%	i	?	?	4%	i
Cc1c(C)c(C)c(/C=C/c2ccnc3ccccc23)c(C)c1C	·	i	11µM*	11µM*	·	i
CCOc1ccccc1NC(=O)Cn1c(=O)n(CCC(C)C)c(=O)c2cccnc21	·	i	-9%	-14%	·	i
O=C(CC1N=C2c3ccccc3N=C(SCc3cccc(Cl)c3)N2C1=O)NCCc1ccccc1 (stereo not drawn)	·	i	?	?	·	i
Cc1cccc(NC(=O)CSCC(=O)N(C)CCOc2ccc(Cl)cc2)c1	-1%	i	-9%	?	-7%	i
COc1cccc(C(C(=O)NC(C)(C)C)N(Cc2ccco2)C(=O)CCC(=O)Nc2cc(C)on2)c1OC (stereo not drawn)	8%	i	3%	29µM*	-1%	?
CCOC(=O)c1ccc(N2C(=O)c3n[nH]c(C)c3C2c2ccccc2OC)cc1 (stereo not drawn)	·	i	16µM*	18µM*	·	i
CN(C)c1ccsc1C(=O)NNS(=O)(=O)c1ccc(Cl)cc1	-9%	i	1%	-10%	-11%	i
COc1ccccc1/C=C1\C(=O)Nc2ccccc21	-12%	i	?	21µM*	-1%	i
CN1CCN(c2nc(Nc3ccc(F)cc3)nc(Nc3ccc(F)cc3)n2)CC1	?	i	21µM*	?	?	i
CCOC(=O)C(C)/C(C)=N/NC(N)=S (stereo not drawn)	?	i	18µM*	?	-7%	i
CC(=O)Nc1ccc(Nc2nc3ccc(Cl)cc3n3cnnc23)cc1	·	·	6%	-11%	·	·
CCN(CC)S(=O)(=O)c1ccc(N2CCOCC2)c(NC(=O)c2cccc3c(=O)c(C)c(-c4ccccc4)oc23)c1	-19%	21µM*	5.8µM*	9.2µM*	2%	i
Cc1c(C(=O)NC(=S)Nc2ccc(NC(=O)c3cccs3)cc2)cccc1[N+](=O)[O-]	?	?	?	13µM*	-11%[9.24 µM]	?
CC(=O)NC(Cc1ccccc1)C(=O)Oc1ccc2ccccc2c1 (stereo not drawn)	-5%	i	-4%	-1%	-8%	i
Cn1c(=NC(=O)c2ccccc2[N+](=O)[O-])sc2cc(S(C)(=O)=O)ccc21	-2%	i	-24%	-18%	-17%	i
Cc1ccccc1Nc1scc(-c2ccc(Cl)cc2)[n+]1-c1ccccc1C	-4%	i	18µM*	23µM*	-4%	9.2µM*
Cc1cc(Cl)ccc1NC(=O)C1CCN(S(=O)(=O)c2ccc3[nH]c(=O)ccc3c2)CC1	·	i	-28%	-11%	·	i
Cc1nn(-c2ccccc2)c(C)c1/C=N/n1c(-c2ccccc2Br)n[nH]c1=S	-13%	?	?	-19%	-6%	i
SMILES	HT1080NT lethal	KB-V1 MDR tox	DT40 TDP1 CPT	DT40 TDP1 no CPT	HT1080 IDH1KD tx	KB-3-1 tox
CC(C)OCCCNc1ncnc2sc3c(c12)CCCC3	·	i	21µM*	23µM*	·	?
Cn1nc(C(C)(C)C)cc1C(=O)N1CCCCC1c1cc(C(=O)Nc2cccc(C#N)c2)no1 (stereo not drawn)	?	i	21µM*	16µM*	9%	i
Cc1ccc(CNC(=O)c2cc3sccc3n2Cc2ccc(Cl)cc2)cc1	·	i	?	?	·	i
C[C@H](c1ccccc1)N1C[C@@H](COCc2ccccc2)Oc2cc(N3CC[C@H](N(C)C)C3)ccc2S1(=O)=O	?	23µM*	?	16µM*	?	i
CC(C)(Oc1ccc(Cl)cc1)C(=O)OCC(=O)N1CCN(c2ccccc2)CC1	0%	i	0%	-15%	0%	i
COc1ccc(-c2nnn(CC(=O)N(CC(=O)NCCC(C)C)Cc3cccs3)n2)cc1OC	5%[9.24 µM]	i	?	?	-23%	i
CCOc1ccc(N(CC(=O)NCc2ccccc2Cl)S(=O)(=O)c2c(C)noc2C)cc1	-9%	i	?	?	3%	i
COc1ccc(-c2nc3cnc(Oc4ccccc4)nc3n(C3CC3)c2=O)cc1	·	·	0%	-4%	·	·
CCn1ncc(CN2CCC(n3nccc3NC(=O)c3ccccc3Cl)CC2)c1C	-4%	i	2%	-15%	-4%	i
C=C(C)CNC(=S)N/N=C(\C)c1ccc(Cl)s1	4%	?	?	16µM*	7%	i
Cc1ccc(S(=O)(=O)N(C)C[C@@H]2OCc3cnnn3CCCC(=O)N([C@@H](C)CO)C[C@@H]2C)cc1	0%	i	-1%	-20%	-4%	i
CSc1cccc(N2C(=O)N(CC(=O)NCc3ccccc3Cl)c3ccccc3S2(=O)=O)c1	·	i	?	16µM*	·	i
CCOc1cc(C2NC(=O)N(C)C(C)=C2C(=O)OC)cc(Br)c1O (stereo not drawn)	-15%	i	11%	-1%	-1%	i
Cc1ccc(-c2nnc(Nc3ccc(O)cc3)c3ccccc23)cc1S(=O)(=O)NCc1nc2ccccc2[nH]1	·	i	-5%	-12%	·	i
O=C1c2ccccc2C(=O)c2[nH]c(=O)[nH]c21	9.2µM*	10µM*	2.1µM*	1.8µM*	6.5µM*	5.2µM*
O=[N+]([O-])c1ccccc1C1Nc2cccc3cccc(c23)N1	-11%	i	7.3µM*	?	-26%	i
CN(CC(=O)Nc1ccccc1Br)C(=O)c1ccccc1OCc1ccccc1Cl	?	?	?	18µM*	?	i
COc1ccc(CN2CC[C@H]3C=CCc4cccc(c43)C2)cc1	-8%	i	?	?	-21%	i

Screens from PubChem.
